The source of these data is PubChem BioAssay (EPA / NIEHS).

Read-out in test [1]: CD40, CD40 (gene 958)
In words: BSK_IMphg_CD40: BioMAP Diversity Plus: IMphg Assay for CD40 Biomarker Activity (AID 2284288). Particulars: primary human endothelial cells with macrophages. The procedure, abridged:
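Venular endothelial cells co-cultured with macrophages (human primary), CD40 measured by ELISA 24 h after dosing. Positive-direction fit vs DMSO baseline; cytotoxicity tracked by SRB total-protein staining in parallel cultures.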

Read-out in test [2]: TIMP metallopeptidase inhibitor 2 (TIMP2), TIMP2 (gene 7077)
In words: BSK_hDFCGF_TIMP2: BioMAP Diversity Plus: hDFCGF Assay for TIMP metallopeptidase inhibitor 2 (TIMP2) Biomarker Activity (AID 2284289). The settings on record: primary human foreskin fibroblasts. The procedure, abridged: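 Primary human foreskin fibroblasts in the hDFCGF system, dosed for 24 h; TIMP-2 level measured by ELISA, fitted in the positive direction against DMSO; cytotoxicity checked in parallel by sulforhodamine B total protein staining.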

Read-out in test [3]: Interleukin-1 alpha (IL1a), IL1A (gene 3552)
In words: BSK_IMphg_IL1a: BioMAP Diversity Plus: IMphg Assay for Interleukin-1 alpha (IL1a) Biomarker Activity (AID 2284290). The settings on record: primary human endothelial cells with macrophages. The procedure, abridged: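 Human venular endothelial cells co-cultured with macrophages, IMphg system. IL-1α is measured by ELISA 24 h after dosing and fitted in the positive direction against DMSO. Cytotoxicity is assessed by SRB staining of parallel cultures.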

Read-out in test [4]: E-selectin (Homo sapiens) (UniProt P16581)
In words: BSK_IMphg_ESelectin: BioMAP Diversity Plus: IMphg Assay for Eselectin Biomarker Activity (AID 2284291). The settings on record: primary human endothelial cells with macrophages. The procedure, abridged:
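Human venular endothelial cell–macrophage co-culture, E-selectin measured by ELISA 24 h after chemical dosing. Signal fitted in the positive direction against DMSO as negative control and baseline.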

The nature of test [5]: BSK_IMphg_SRB: Viability Assessment in the BioMAP Diversity Plus: IMphg Assay (AID 2284292).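 Further: measured one day after compound addition.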 The settings on record: primary human endothelial cells with macrophages. In a few lines: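 Human venular endothelial cells with macrophages, 24 h after chemical dosing; total protein by 0.1% SRB staining after 10% TCA fixation, read at 560 nm. Positive-direction fitting versus DMSO baseline.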

Read-out in test [6]: Macrophage colony-stimulating factor (MCSF), CSF1 (gene 1435)
In words: BSK_IMphg_MCSF: BioMAP Diversity Plus: IMphg Assay for Macrophage colony-stimulating factor (MCSF) Biomarker Activity (AID 2284293). The settings on record: primary human endothelial cells with macrophages. The procedure, abridged:
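Co-culture of human venular endothelial cells and macrophages, 24 hours of chemical exposure. M-CSF quantified by ELISA, with parallel SRB total-protein staining for cytotoxicity; activity fitted relative to DMSO.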

Read-out in test [7]: Interleukin-10 (IL10), IL10 (gene 3586)
Description: BSK_IMphg_IL10: BioMAP Diversity Plus: IMphg Assay for Interleukin-10 (IL10) Biomarker Activity (AID 2284294). Particulars: primary human endothelial cells with macrophages. The procedure, abridged: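 Human venular endothelial cells cocultured with macrophages, dosed 24 h; IL-10 measured by ELISA, activity relative to DMSO. Cytotoxicity assessed in parallel cultures by sulforhodamine B total-protein staining.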

Test [8] is described as follows: BSK_IMphg_SRB.Mphg: Macrophage Viability Assessment in the BioMAP Diversity Plus: IMphg Assay (AID 2284295). Particulars: primary human endothelial cells with macrophages. In a few lines: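 Venular endothelial cells co-cultured with macrophages, read 24 h after dosing. Total protein measured by 0.1% SRB staining after 10% TCA fixation, absorbance at 560 nm. Fitted in positive direction against DMSO baseline.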

Read-out in test [9]: Thrombomodulin, THBD (gene 7056)
Description: BSK_LPS_Thrombomodulin: BioMAP Diversity Plus: LPS Assay for Thrombomodulin Biomarker Activity (AID 2284296). The settings on record: primary human HUVEC with PBMC. In a few lines: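 Human umbilical vein endothelial cells co-cultured with PBMC and stimulated with LPS; cell-surface thrombomodulin measured by ELISA 24 hours after compound. Gain or loss versus DMSO; cytotoxicity checked by SRB staining in parallel cultures.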

Read-out in test [10]: CD69, CD69 (gene 969)
Description: BSK_LPS_CD69: BioMAP Diversity Plus: LPS Assay for CD69 Biomarker Activity (AID 2284303). Particulars: primary human HUVEC with PBMC. The procedure, abridged: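 Human umbilical vein endothelial cells co-cultured with PBMC under LPS stimulation, chemical exposure 24 h; cell-surface CD69 measured by ELISA and fitted in the positive direction versus DMSO.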

A short description of test [11]: CCTE_Mundy_HCI_iCellGluta_NOG_NeuriteLength: CCTE's Neurite Outgrowth Assay in iCellGluta cells for Neurite Length, Mundy Lab (AID 2284318; active means hit-call score of the fitted dose curve at least 0.9, where 1 is the maximum). In a few lines:
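Automated high-content imaging of betaIII-tubulin (Alexa Fluor-488) and Hoechst-stained cells gave neurite length, normalized to the DMSO baseline.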

For test [12], the system named is TTR (gene 7276). Description: CCTE_GLTED_hTTR_0.5uM: CCTE's human Transthyretin (hTTR) Inhibition Assay, with 0.5uM TTR, Great Lakes Toxicology and Ecology Division (GLTED) Lab (AID 2284320). In a few lines: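 Cell-free displacement assay in which human TTR at 0.5 uM was incubated with test chemical for 2 h. Displacement of the ANSA probe was read by fluorescence at 380 nm excitation/475 nm emission. Loss of signal was fitted in the positive direction versus DMSO.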

Test [13] is described as follows: CCTE_Mundy_HCI_iCellGluta_NOG_NeuronCount: CCTE's Neurite Outgrowth Assay in iCellGluta cells for Neuron Count, Mundy Lab (AID 2284340; active means hit-call score of the fitted dose curve at least 0.9, where 1 is the maximum;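 further: cells fixed about 48 h after compound addition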). The procedure, abridged:
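Neuron count read by automated high-content imaging of Hoechst 33342 and betaIII-tubulin/Alexa Fluor-488 labelling in human iPSC glutamatergic neurons. Activity fitted relative to DMSO.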

Test [14] in a line: CCTE_Mundy_HCI_iCellGluta_NOG_NeuriteCount: CCTE's Neurite Outgrowth Assay in iCellGluta cells for Neurite Count, Mundy Lab (AID 2284342; active means hit-call score of the fitted dose curve at least 0.9, where 1 is the maximum;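 further: chemical exposure about 48 hours starting 2 hours after plating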).
Test [15] in a line: Tanguay_ZF_120hpf_MO24: Oregon State University Tanguay Lab 24 Hour Post-fertilization zebrafish Assay for Mortality (AID 2284389). The procedure, abridged:
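Dechorionated wild-type zebrafish embryos, 1 per well, statically exposed from 6 hpf at 28C, 0.64% DMSO final. Mortality scored as binary present/absent at 24 hpf by brightfield microscopy, relative to DMSO.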

Test [16] concerns IYD (gene 389434). In words: CCTE_GLTED_hIYD: CCTE's human Iodotyrosine Deiodinase (xIYD) Inhibition Assay, Great Lakes Toxicology and Ecology Division (GLTED) Lab (AID 2284317; active means hit-call score of the fitted dose curve at least 0.9, where 1 is the maximum;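 further: cell-free human IYD enzyme made in baculovirus insect cells; iodide freed from monoiodotyrosine measured by cerium arsenite color change at 420 nm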). In a few lines:
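hIYD: baculovirus-expressed human IYD deiodinated monoiodotyrosine for 3 h with test chemical; free iodide was measured by Sandell-Kolthoff absorbance at 420 nm and normalized to MNT and DMSO/NaOH controls.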

The structures appear in SMILES notation. Several values for one entry are separate records, joined by “and”; a condition that tells them apart may be missing. Equal values may be shown once. Records with an inconclusive call do not appear. More than one record can exist for a structure, and the calls need not agree. Activity calls are given as the source filed them. How the source made its calls, unless noted: active means hit-call score of the fitted dose curve at least 0.9, where 1 is the maximum; inactive means score below 0.9.

Chain of E-selectin (Homo sapiens) (P16581 whole entry, looked up): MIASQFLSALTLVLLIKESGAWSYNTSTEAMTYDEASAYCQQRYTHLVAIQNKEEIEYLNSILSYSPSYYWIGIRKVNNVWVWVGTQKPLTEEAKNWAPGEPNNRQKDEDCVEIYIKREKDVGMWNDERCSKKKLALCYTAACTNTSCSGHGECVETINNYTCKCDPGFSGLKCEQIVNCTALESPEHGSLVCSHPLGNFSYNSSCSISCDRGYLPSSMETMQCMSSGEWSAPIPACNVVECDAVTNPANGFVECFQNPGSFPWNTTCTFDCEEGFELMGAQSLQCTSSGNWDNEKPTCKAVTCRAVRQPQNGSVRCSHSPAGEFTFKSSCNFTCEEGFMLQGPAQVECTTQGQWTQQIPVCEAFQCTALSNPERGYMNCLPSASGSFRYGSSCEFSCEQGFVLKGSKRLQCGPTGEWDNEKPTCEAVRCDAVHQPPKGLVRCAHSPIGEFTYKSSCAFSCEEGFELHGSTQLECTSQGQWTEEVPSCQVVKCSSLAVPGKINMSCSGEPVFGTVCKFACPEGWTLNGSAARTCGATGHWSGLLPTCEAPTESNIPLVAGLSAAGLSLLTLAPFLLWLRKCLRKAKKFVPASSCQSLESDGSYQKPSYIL

Broadly, the AC50 is the concentration at which the activity in the assay is half-maximal. On to `NC(=O)C(F)(F)C(F)(F)C(F)(F)C(F)(F)C(N)=O`, for which the outcome in test [1], in test [2], in test [3], in test [4], in [5] and in [6] was inactive. Besides, the result in [7], in test [8], in [9], in [10], in [11] and in test [13] was inactive. Further, the outcome in test [14] and in test [15] was inactive. Further, the AC50 in test [2] was 0.22 µM (active); in test [9], 598 nM (active); in test [12] it was 44.1 µM (active).

As for `O=C(O)CCC(F)(F)C(F)(F)C(F)(F)F`, the AC50 is 0.22 µM (active) in test [1] and 17.6 µM (active) in test [12]. For the same compound, the outcome in test [1], in test [2], in test [3], in test [4], in [5] and in [6] was inactive. The result in test [7], in test [8], in test [9], in test [10], in [11] and in test [13] was inactive. For the same compound, the result in test [14] and in test [15] was inactive.

In the case of `CNS(=O)(=O)C(F)(F)C(F)(F)C(F)(F)C(F)(F)C(F)(F)C(F)(F)C(F)(F)C(F)(F)F`, the outcome in test [1], in [2], in test [5], in test [6], in [7] and in [8] was inactive. For the same compound, the outcome in test [9], in test [10] and in test [15] was inactive. Also, the AC50 in [2] was 7.96 µM (active); in [3], 6.58 µM (active) and 9.9 µM (active); in test [4], 5.55 µM (active) and 8.07 µM (active); in test [7], 17.9 µM (active); in test [12], 1.34 µM (active).

For the compound `O=C(O)CCC(F)(F)C(F)(F)C(F)(F)C(F)(F)C(F)(F)C(F)(F)C(F)(F)F`, the outcome in test [1], in test [2], in test [3], in [5], in [6] and in [8] was inactive. For the same compound, the outcome in [9], in test [10], in test [11], in test [13], in [14] and in test [15] was inactive. Further, the AC50 in test [4] was 2.27 µM (active) and 1.87 µM (active); in test [7], 3.33 µM (active); in [8], 4.29 µM (active); in [16], 160 µM (active); in test [12], 3.34 µM (active).

Take `NC(O)(C(F)(F)F)C(F)(F)F`: the outcome in test [1], in test [2], in test [3], in test [4], in [5] and in test [6] was inactive. The result in [7], in [8], in [9], in [10], in test [11] and in test [13] was inactive. Besides, the call in [14] and in test [15] was inactive. Further, the AC50 in test [10] is 1.45 µM (active).

Regarding `CCN(CCO)S(=O)(=O)C(F)(F)C(F)(F)C(F)(F)C(F)(F)C(F)(F)C(F)(F)C(F)(F)C(F)(F)F`, the AC50 in [1] is 36.9 µM (active); in [4], 5.54 µM (active) and 6.2 µM (active); in test [5] it was 30 µM (active); in test [8] it was 44.2 µM (active); in test [9], 16.6 µM (active) and 13.5 µM (active); in test [10], 8.1 µM (active) and 7.79 µM (active). The result in test [1], in [2], in test [3], in [6], in test [7] and in [8] was inactive. Moreover, the call in test [11], in test [13], in test [14] and in test [15] was inactive.
